We go through eight compounds from PubChem BioAssay (NCI).

About 83,000 compounds went through this panel and 20% of them were active in at least one assay; those are over-represented in the sample as a whole.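 Compound tested at a single concentration for 48 hours in 96-well plates; a percent growth value below 10 was scored as active.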 A number with no mark means an inactive call. Activity calls are given as the source filed them.

Common to all, as to test: NCI-60 one-dose screen, 48 h (100 = growth as untreated, 0 = no growth, -100 = all killed)
Details in all cases: 10 µM unless noted

Test [1] deals with NCI-H23 lung.
Test [2] deals with NCI-H226 lung.
Test [3] has as its system NCI-H322M lung.
In test [4] the test system is HOP-62 NSCLC.
Test [5] deals with NCI-H460 lung.
For test [6], the system named is NCI-H522 lung.
Test [7] relates to A549/ATCC NSCLC.
For test [8], the system named is 786-0 renal.
The test system of test [9] is COLO 205 colon.
The test system of test [10] is DU-145 prostate.
The test system of test [11] is K-562 leukemia.
Test [12] deals with MALME-3M melanoma.
In test [13] the test system is MDA-MB-231 breast.
Test [14] relates to RXF 393 renal.
For test [15], the system named is SF-268 CNS.
Test [16] relates to SF-295 CNS.
The subject of test [17] is SF-539 CNS.
Test [18] relates to UACC-257 melanoma.
Test [19] concerns M14 melanoma.

In the case of `COc1cccc2cc(-c3cc4ccccc4[nH]3)/c(=N\NC(=O)c3ccc(Cl)cc3)oc12`, the growth in test [1] is 44.6%; in test [2], 44%; in [3], 41.5%; in test [4], 31.3%; in test [5] it was 18.4%; in test [6], 18.7%. In addition, the growth in [7] was 39.8%; in test [8], 48.5%; in test [9] it was 62.1%; in test [10] it was 48.3%; in [11], 22.1%; in test [12] it was 61.7%. The growth is 41.3% in [13]; 45.9% in [14]; 32.9% in [15]; 43.2% in test [16]; 33.1% in [17]; 17.4% in test [18]. Besides, the growth in test [19] was 31.9%.

For the compound `Cc1cc(C)c(N2C(=O)CC(Nc3ccc(Cl)cc3Cl)C2=O)c(C)c1` (centres undefined), the growth in [1] is 104%; in test [2], 107%; in [3] it was 99.8%; in [4], 104%; in [5] it was 105%; in test [6], 93.6%. Further, the growth in test [7] was 104%; in [8], 102%; in [9], 124%; in test [10] it was 110%; in test [11], 102%; in test [12], 96.7%. Also, the growth in test [13] is 102%; in test [14] it was 121%; in [15] it was 106%; in [16] it was 105%; in [17], 96.8%; in test [18] it was 103%. Besides, the growth in [19] is 103%.

Regarding `Cc1ccc2c(c1)Oc1nc(N)c(C#N)c(N)c1C2Sc1ccc(F)cc1` (centres undefined), the growth was -88.2% (active) in test [1]; -50.6% (active) in test [2]; -98.7% (active) in test [3]; -86.3% (active) in [4]; -50.4% (active) in test [5]; -58.1% (active) in test [6]. The growth is -82.2% (active) in test [7]; -97.3% (active) in test [8]; -49.7% (active) in test [9]; -98.9% (active) in [10]; -13.6% (active) in test [11]; -91.9% (active) in [12]. The growth was -92.5% (active) in test [13]; -81.6% (active) in [15]; -96.9% (active) in [16]; -99% (active) in [17]; -94.4% (active) in test [18].

In the case of `Nc1ncc(-c2ccc(NS(=O)(=O)c3ccc(Cl)c(Cl)c3)cc2)[nH]1`, the growth in test [1] is 95.9%; in [2], 87.3%; in test [3], 97%; in test [4] it was 113%; in [5], 93.6%; in test [6], 92.7%. Besides, the growth in test [7] was 92.5%; in test [8], 93.8%; in [9], 109%; in [10], 103%; in [11], 89.7%; in [12], 85.3%. Moreover, the growth in [13] is 91.2%; in [14], 95.4%; in test [15], 75.1%; in test [16] it was 90.8%; in test [17], 88.1%; in test [18], 87.7%. Besides, in test [19], the growth is 95.5%.

Take `O=C(NNc1nc2cc(F)c(F)cc2n2cccc12)c1cnccn1`: the growth in test [1] is 34.5%; in test [2] it was 45.1%; in [3], 35%; in test [4], 24.8%; in test [5], 7.99% (active); in test [6] it was 13.4%. Further, the growth is 24.1% in [7]; 30.6% in [8]; 11.9% in test [9]; 32.7% in test [10]; 15.5% in test [11]; 49.7% in [12]. The growth in test [13] is 44%; in test [15] it was 32.5%; in test [16], 11.1%; in test [17] it was 19.9%; in test [18] it was 17.5%.

For `CCn1c2ccccc2c2cc(-n3nncc3-c3ccccc3)ccc21`, the growth is 7.25% (active) in [1]; 47.8% in [2]; 45.1% in test [3]; 66% in test [4]; 0.528% (active) in test [5]; 4.55% (active) in test [6]. In addition, the growth was 24.5% in test [7]; 31.6% in test [8]; -10.9% (active) in test [9]; 13.3% in test [10]; 10.3% in test [11]; 56.3% in [12]. The growth in test [13] was 27.2%; in test [15], 35.2%; in test [16], 15.7%; in [17], -17.7% (active); in test [18] it was 85.4%.

For `Cc1ccc(-c2nnc(SCc3ccc(O)c4ncccc34)o2)cc1`, the growth in test [1] was 27.9%; in test [2], 45.2%; in [3] it was 26.3%; in [4] it was 19.7%; in [5], 2.77% (active); in [6], 26.6%. In addition, the growth in test [7] was 24.7%; in test [8], 24.5%; in [9], 88.2%; in test [10] it was 28.7%; in [11], 11.3%; in [12], 1.77% (active). In addition, the growth in test [13] was 41.7%; in test [15], 21.2%; in test [16], 5.77% (active); in [17] it was 14.9%; in [18], 9.75% (active).

With `CCOC(=O)c1c(Nc2ccccc2)nn2c(-c3cccs3)ccnc12`, the growth was 92.7% in [1]; 89% in test [2]; 94.4% in [3]; 93.8% in test [4]; 92.3% in test [5]; 82.1% in test [6]. Moreover, the growth in test [7] was 95.2%; in test [8], 71%; in test [9], 92.7%; in test [10], 84.7%; in [11], 59%; in [12], 88.7%. Further, the growth was 81.3% in [13]; -6.08% (active) in test [14]; 91.4% in test [15]; 84.1% in [16]; 84.1% in [17]; 108% in test [18]. In test [19], the growth was 91.6%.
